# Experimental data from the supplement of paper PMC13380429.
# Values without a mark were called inactive.
# Tested on: Vero E6 infected with SARS-CoV-2
# Test: inhibition of SARS-CoV-2 cytopathic effect; higher = more antiviral protection, active = above 15
# Conditions: 48 h
Structure (SMILES),inhibition of SARS-CoV-2 cytopathic effect (1 nM),inhibition of SARS-CoV-2 cytopathic effect (8.33 nM),inhibition of SARS-CoV-2 cytopathic effect (100 nM),inhibition of SARS-CoV-2 cytopathic effect (833.33 nM),inhibition of SARS-CoV-2 cytopathic effect (10000 nM)
CCOC(=O)OC(C)OC1=C(C(=O)Nc2ccccn2)N(C)S(=O)(=O)c2ccccc21 (stereo not given) [ampiroxicam],1.01%,-0.58%,1.16%,2.1%,2.74%
Cc1ccc2c(c1)C(=O)[C@]1(O)CCN(c3ccccc3)C1=N2 (racemic) [blebbistatin-(+/-)],0.35%,-0.695%,-1.93%,-1.36%,-2.33%
O=C(Cc1cccc(OC(F)(F)F)c1)Nc1ccc(CCCCc2nnc(NC(=O)Cc3ccccn3)s2)nn1,-1.49%,-0.26%,-1.18%,-5.17%,-3.68%
CCNC(=O)[C@H]1O[C@@H](n2cnc3c(N)nc(NCCc4ccc(CCC(=O)O)cc4)nc32)[C@H](O)[C@@H]1O,-1.55%,-1.11%,-2.43%,-1.74%,1.23%
CC(=O)NCCc1c[nH]c2ccccc12 [N-acetyltryptamine],0.9%,2.35%,2.28%,-0.38%,2.53%
CC(C)CN(C[C@@H](OP(=O)(O)O)[C@H](Cc1ccccc1)NC(=O)O[C@H]1CCOC1)S(=O)(=O)c1ccc(N)cc1 [fosamprenavir],-0.69%,0.83%,0.76%,-0.52%,-2.55%
O=C1Nc2ccc(I)cc2C1=Cc1cc(Br)c(O)c(Br)c1,2.36%,0.05%,1.54%,2.76%,8.55%
CCCn1c(=O)[nH]c2nc(-c3ccc(S(=O)(=O)O)cc3)[nH]c2c1=O,0.98%,-0.31%,-0.83%,0.97%,0.55%
CN(C)C(=O)C(=O)c1cn(C)c2cc(Cl)c(C(=O)N3CCC(Cc4ccc(F)cc4)CC3)cc12,2.15%,-1.11%,-2.84%,-2.05%,6.33%
NCCCCCc1c[nH]cn1 [impentamine],-2.08%,-1.69%,-0.14%,-0.52%,0.02%
CCCSc1ccc2[nH]c(NC(=O)OC)nc2c1 [albendazole],3.38%,-0.38%,-0.24%,-0.32%,2.97%
CCOC(=O)[C@@](C)(N)Cc1ccc(O)c(O)c1 [methyldopate],6.97%,1.54%,-0.9%,1.46%,2.33%
CCN(CC)CCOc1ccc2c(c1)C(=O)c1cc(OCCN(CC)CC)ccc1-2 [tilorone],-0.99%,0.89%,1.34%,0.62%,24.9% (active)
NCCCC[C@H](N[C@@H](CCc1ccccc1)C(=O)O)C(=O)N1CCC[C@H]1C(=O)O [lisinopril],0.42%,0.67%,0.78%,0.97%,1.56%
COc1cc2ncnc(Nc3ccc(Oc4ccccc4)cc3)c2cc1OC [SRC-kinase-inhibitor-I],14.1%,2.88%,0.56%,-4.38%,-9.32%
O=C(Nc1cc(Cl)cc(Cl)c1O)c1c(O)c(Cl)cc(Cl)c1Cl [oxyclozanide],-1.81%,-0.46%,0.71%,-1.33%,-1.62%
CCCCCCCC/C=C\CCCCCCCC(=O)N[C@@H](CO)Cc1ccc(O)cc1,0.56%,-0.46%,1.38%,1.23%,-2.65%
CCOP(=S)(OCC)Oc1cc(C)nc(C(C)C)n1 [dimpylate],1.47%,-0.54%,2.07%,1.11%,-3.47%

Structure (SMILES),inhibition of SARS-CoV-2 cytopathic effect (1 nM),inhibition of SARS-CoV-2 cytopathic effect (8.33 nM),inhibition of SARS-CoV-2 cytopathic effect (100 nM),inhibition of SARS-CoV-2 cytopathic effect (833.33 nM),inhibition of SARS-CoV-2 cytopathic effect (10000 nM)
CCCc1cc(C(N)=S)ccn1 [protionamide],-1.61%,2.36%,1.7%,3.81%,-1.88%
CN[C@H]1CC[C@@H](c2ccc(Cl)c(Cl)c2)c2ccccc21,-7.46%,3.54%,8.81%,-0.02%,12.1%
CC(C)C[C@H](NC(=O)[C@@H]1CCCN1)C(=O)NCC(N)=O [prolylleucylglycinamide],0.63%,2.46%,1.44%,0.51%,1.22%
CCOC(=O)Nc1ccc2c(c1)N(C(=O)CCN(CC)CC)c1ccccc1S2 [ethacizin],-5.42%,-5.11%,-2.38%,-1.38%,2.9%
Oc1cccc(Nc2ncc(F)c(Nc3cccc(O)c3)n2)c1,2.79%,0.2%,0.24%,-2.05%,-5.48%
COc1ccc(O)c(C(C)(C)C)c1.COc1ccc(O)cc1C(C)(C)C [butylated-hydroxyanisole],-2.13%,-2.11%,-2.79%,0.85%,-1.88%
O=C1NC(=O)/C(=C/c2ccc3c(c2)OC(F)(F)O3)S1,2.29%,1.22%,-6.83%,-7.64%,-7.56%
N#Cc1c[nH]c2c(C(=O)N3CCN(CCc4ccc(F)cc4)CC3)cccc12 [pruvanserin],3.23%,-1.53%,2.62%,1.31%,1.69%
Cc1ccc(C23CNCC2C3)cc1 (stereo not given) [bicifadine],0.67%,-0.49%,0.91%,-1.53%,-0.3%
CCN(CC)CC1CCN(c2ncc3ncnc(Nc4ccc(F)c(Cl)c4)c3n2)CC1,1.37%,1.44%,-3%,-7.12%,21.6% (active)
CC(C)[C@H]1CC[C@H](C(=O)N[C@H](Cc2ccccc2)C(=O)O)CC1 [nateglinide],0.56%,2.28%,0.38%,1.09%,1.33%
CC(C)(C)c1cc(C(=O)/C(C#N)=N/Nc2cccc(Cl)c2)no1,1.62%,-1.2%,-0.43%,2.18%,11.6%
CN1CC[C@@H]2CN3CCc4cccc(c43)[C@@H]2C1,-3.24%,-0.59%,1.77%,-0.07%,1.24%
CN(C(=O)/C=C/c1ccoc1)[C@@H]1CC[C@@]2(O)[C@H]3Cc4ccc(O)c5c4[C@@]2(CCN3CC2CC2)[C@H]1O5 [nalfurafine],-5.32%,-1.02%,0.43%,-2.31%,-1.57%
Cn1cccc1/C=C1\C(=O)NC(=O)c2ccccc21,2.55%,-0.08%,-1.24%,-2.42%,5%
CCN(c1cc(C#CCN2CCOCC2)cc(C(=O)NCc2c(C)cc(C)[nH]c2=O)c1C)[C@H]1CC[C@H](N(C)CCOC)CC1,-1.56%,-1.99%,3.36%,-2.9%,-5.69%
COC(=O)c1ccc(N2CCN(C)CC2)c(NC(=O)c2cccc(OC)c2)c1,6.88%,6.06%,-2.23%,-3.85%,1.03%
